An excerpt weighted towards active compounds, which were near 1.1% of everything screened.
MBNL1-CUG inh – MBNL1-poly(CUG) RNA binding inhibition | Potency, µM (highest dose often 57.5 µM), without a hit: at the top dose activity change, negative = inhibition, hits mostly inhibitors | 280,000 compounds, 0.036% hits | TR-FRET MBNL1-His/biotin-(CUG)12 binding, 665/545 ratio | AID 2675; active = well fitted inhibition curve with a large enough effect in the signal ratio, with a control signal flat, not every such curve was filed as active; inconclusive = small, poorly fitted or top-dose-only effect, or effect the other way, or a change in a side signal; inactive = no such curve, though single readings can be large or run the other way; the % refers to the signal ratio; also: potency is read from the fitted curve at half-maximal effect; % is scaled to controls: 0 for no effect and ±100 for the full control effect
Target sequence (Q9NR56 whole entry, looked up): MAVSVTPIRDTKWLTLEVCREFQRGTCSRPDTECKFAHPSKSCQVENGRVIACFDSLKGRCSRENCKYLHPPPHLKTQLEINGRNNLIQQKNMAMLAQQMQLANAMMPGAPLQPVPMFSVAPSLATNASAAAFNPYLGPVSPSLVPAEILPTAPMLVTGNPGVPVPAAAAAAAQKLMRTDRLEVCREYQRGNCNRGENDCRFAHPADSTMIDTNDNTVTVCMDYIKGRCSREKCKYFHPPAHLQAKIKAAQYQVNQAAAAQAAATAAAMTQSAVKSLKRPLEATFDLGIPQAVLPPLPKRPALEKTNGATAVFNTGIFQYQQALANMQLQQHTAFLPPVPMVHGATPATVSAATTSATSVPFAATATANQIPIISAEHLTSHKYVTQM
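MBNL1-His + Biotin-(CUG)12, cpd titration 92 nM–58 uM; Tb anti-His Ab 0.055 ng/ul, SA-XL665 5 nM (final); 60 min RT; ratiometric 665/545 nm, Ex 340 nm; normalized to buffer and full-complex controls.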
uPA generation – cell surface uPA generation inhibition | AID 540303 | cell surface uPA generation assay, qHTS | 330,000 compounds, 0.31% hits | Potency, µM (series often up to 38.3 µM), for inactives: at the top dose activity change, negative = inhibition, hits mostly inhibitors; active = well fitted inhibition curve with a large enough effect; inconclusive = small, poorly fitted or top-dose-only effect; inactive = no such curve, though single readings can be large or run the other way; tested in mouse RAW 264.7 cells; also: potency is read from the fitted curve at half-maximal effect; % is scaled to controls: 0 for no effect and ±100 for the full control effect; nearly all actives have a fitted effect of over 55% in size
Mito fusion yeast – blocks mitochondrial division or promotes mitochondrial fusion. S. cerevisiae fusion-defective mutant growth rescue, CellTiterGlo 48 h. Potency, µM (top dose mostly 46.1 µM), for inactives: top-dose growth rescue (activation), actives largely listed as activators. 320,000 compounds, 0.23% hits; active = well fitted activation curve with a large enough effect; inconclusive = small, poorly fitted or top-dose-only effect; inactive = no such curve, though single readings can be large or run the other way; also: potency is read from the fitted curve at half-maximal effect; % of control where 0% means no effect; nearly all actives have a fitted effect of over 45% in size
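S. cerevisiae fusion-defective temperature-sensitive mutants (e.g. fzo1-1, mgm1-5) grown 48 h at 37C in YPEG (ethanol/glycerol non-fermentable) medium with 23 nl compound per well; growth rescue read as CellTiterGlo luminescence.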
CtBP-E1A blk – inhibitors of CtBP/E1A interaction. AlphaScreen GST-E1A/His-CtBP binding, 1536-well; hits give low values. activity change, % (concentration not given with the values). AID 651724. 340,000 compounds, 0.49% hits; also: % is scaled to controls: 0 for no effect and ±100 for the full control effect
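GST-E1A and His-tagged CtBP (125 nM each as 5X stock) were preincubated with pin-transferred compound for 2 h at 37 °C in the dark, then glutathione donor and nickel acceptor beads were added for 1 h before AlphaScreen reading.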
Six1-Eya2 inh – inhibitors of human Six1/Eya2 interaction; 360,000 compounds, 0.56% hits; AlphaScreen GST-Six1/His-Eya2 binding, biochemical; hits give low values; activity change, % (no concentration beside the values); Q15475+O00167; AID 651725; also: % is scaled to controls: 0 for no effect and ±100 for the full control effect
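AlphaScreen with GST-Six1 and His-Eya2 (5X mix: 250 nM and 500 nM), glutathione donor and nickel acceptor beads; buffer 50 mM Tris pH 8.0, 300 mM NaCl, 1 mM TCEP; 1 h at 37 C in the dark.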
* hit, by the source's call; ? = inconclusive; . = no result shown; ! = not active in a repeat; [ ] = another dose, or the depositor's remark. Rule as the data show it, unless noted: active = activity change below about -65%; inconclusive = mostly about -30% to -63%; inactive = weaker than that.

SMILES	MBNL1-CUG inh	uPA generation	Mito fusion yeast	CtBP-E1A blk	Six1-Eya2 inh
O=C(CNC(=O)c1ccco1)N/N=C/c1cc(Br)ccc1O	26%	0%	1%	-86*	-97*
COc1c(C)cc(Br)cc1C(=O)Nc1cccc(NC(=O)c2ccco2)c1	-6%	-6%	20µM*	-15	-4
COC(=O)c1cc(=O)n(Cc2ccc(F)cc2)c(=Nc2ccccc2)s1	7%	7.1µM*	24%	.	-2
O=C(Nc1nc(-c2ccccn2)cs1)c1ccc(F)c(S(=O)(=O)N2CCOCC2)c1	.	4µM*	-8%	-93*	-93*
C[C@@H](O)[C@H]1C(=O)N2C(C(=O)O)=C(SCCN=CN)C[C@H]12	.	.	5%	.	.
OC[C@H]1O[C@@H](n2cnc3cncnc32)[C@H](O)[C@@H]1O	.	.	-5%	.	.
CCOc1ccc2[nH]c(C(=O)N/N=C/c3ccc(OC)cc3)cc2c1	-2%	-1%	6%	-6	-17
CCCCCCCCCc1conc1C(=O)/C=C/c1ccco1	.	.	.	3	-2
CC(C)(C)c1ccc(OCC(=O)Nc2ccc(S(=O)(=O)Nc3ncccn3)cc2)cc1	.	.	-6%	.	.
O=C(O)CCC(=O)N1CCCC1C(=O)O (stereo not given)	.	.	-4%	.	.
CCN(CC)CCCNc1cc2n(c(=O)n1)CCc1cc(OC)c(OC)cc1-2	6%	-2%	1%	-69*	-80*
Cn1cc(CN2CCCC(C(=O)Nc3cccc(-n4cccn4)c3)C2)cn1 (stereo not given)	-5%	-3%	0%	1	0
COc1cc(/C=N/NC(=O)CCn2c3ccccc3c3ccccc32)cc(OC)c1OC	3%	3%	0%	9	3
COc1cccc(/C=N/NC(=O)c2c(C)nc3ccc(Br)cn23)c1O	7%	4.5µM*	3%	-91*	-92*
Clc1ccccc1C(c1ccccc1)(c1ccccc1)n1ccnc1	-1%	?	0.52µM*!	-6	-9
COC(=O)c1nn(-c2ccc(OC)cc2)c(=O)cc1Oc1ccccc1	?	1%	-3%	6	0
O=C1NC[C@@H](CCCCN2C[C@H](Cc3ccc(O)cc3)N(CC3CCCCC3)C(=O)C2=O)N(CCc2ccccc2)C1=O	.	.	.	2	-6
CCOc1ccc(/C=C(\C#N)C(=O)NCC2CCCO2)cc1OCC (stereo not given)	.	-1%	-6%	-66*	-5
COc1cccc2sc(Nc3nnc(-c4ccc(F)cc4)o3)nc12	5%	5.6µM*	13%	2	-7
NC(c1csc(Nc2cnccn2)n1)c1ccccc1Cl (stereo not given)	.	.	.	-76*	-67*
CCCCN(CCCC)C(=O)c1c[nH]c2ccc(S(=O)(=O)Nc3cccc(Cl)c3C)cc2c1=O	.	.	-3%	.	.
COc1ccc(Cl)cc1NC(=O)c1cc(-c2ccccc2O)n[nH]1	3%[11.5 µM]	3%	6.3µM*	8	-2
COC(=O)c1cc(=O)n(Cc2ccc(OC)c(OC)c2)c(=Nc2ccc(F)cc2)s1	0%	4.5µM*	6%	-2	2
CC(C)COC(=O)N1CCCCC1c1cc(C(=O)NCc2ccc(F)cc2)no1 (stereo not given)	.	.	.	11	6
COc1cccc(/C=N/n2c(N)c(S(=O)(=O)c3cccs3)c3nc4ccccc4nc32)c1	-10%	4%	2%	-14	-8
SMILES	MBNL1-CUG inh	uPA generation	Mito fusion yeast	CtBP-E1A blk	Six1-Eya2 inh
O=Nc1c(-c2c(O)[nH]c3cc(Br)ccc23)[nH]c2ccccc12	?	?	1.8µM*!	?	-71*
O=C(O)c1ccccc1NC(=O)C1CCN(S(=O)(=O)c2ccc3c(c2)OCCO3)CC1	.	.	.	-22	?
NC(=S)N/N=C\c1ccccc1OCc1ccccc1	12%	-12%	16%	-12	-1
COC(=O)c1ccc(N2CCc3ccccc32)c([N+](=O)[O-])c1	?	-10%	?	-29	-70*
COc1ccccc1C(=O)NCC(=O)N/N=C/c1cc(Br)ccc1OC(=O)/C=C\c1ccco1	.	?	16%	.	-74*
CC(C)n1cc(/C=N/NC(=O)COc2cccc3cccnc23)c2ccccc21	0%	-11%	-5%	-2	-16
Cc1c(NC(=O)CSc2nnc(-c3ccccc3F)o2)c(=O)n(-c2ccccc2)n1C	.	.	.	6	1
COc1ccc(Oc2nc3c(c(=O)n(C)c(=O)n3C)n2Cc2ccc(Cl)cc2Cl)cc1	.	.	-6%	.	.
COc1ccc(CCNC(=O)CCCCC(=O)NCCc2ccc(OC)c(OC)c2)cc1OC	.	1%	.	7	21
CCC(=O)N1CCCC(C)(C(=O)NS(=O)(=O)c2ccccc2Cl)C1 (stereo not given)	.	.	.	9	0
O=C(CNC(=O)C1COc2ccccc2O1)N/N=C/c1ccc(O)cc1O (stereo not given)	.	-9%	-2%	-88*	-88*
O=C(NN=Cc1ccccc1O)C(O)c1ccccc1 (stereo not given)	.	-10%	.	-68*	?
Cc1ccc(C)c(NC(=O)CSc2n[nH]c(-c3ccccn3)n2)c1	0%	-15%	-12%	-92*	-77*
Cn1c(/C=C/c2ccc(Cl)cc2)c([N+](=O)[O-])c(=O)n(C)c1=O	10%	5.6µM*	-9%	?	-7
COc1ccc(N=C2S/C(=C\c3ccc(N4CCOCC4)o3)C(=O)N2CCc2c[nH]c3ccccc23)cc1	5%	.	-10%	.	.
Cc1c(CC(=O)N[C@@H](C)C(=O)O)c(=O)oc2c(C)c3occ(-c4ccccc4)c3cc12	1%	1%	10%	-83*	-65*
C[C@@H](CN1CCC(Cc2ccccc2)CC1)[C@@H](O)c1ccc(O)cc1	.	-13%	23µM*!	-8	-9
CN(Cc1ccc(Br)s1)C(=O)CNC(=O)c1ccc2c(c1)OCO2	.	0%	4%	0	-1
CCOc1ccc(CCNc2ccc3nnc(-c4ccccc4)n3n2)cc1OCC	-2%	15%	-5%	?	-72*
O=C(NNC(=O)c1c(O)c2ccccc2[nH]c1=O)c1ccccc1Br	-7%	3%	-33%	?	-75*
COC(=O)C1(C(=O)OC)C2CCCCC2N(S(=O)(=O)c2ccc(C)cc2)[C@@H]1CC(C)=O (stereo not given in full)	.	.	.	-11	6
O=c1oc2ccccc2c2c1C1O[C@](c3ccsc3)(Cc3ccccc31)O2	0%[11.5 µM]	.	1%[9.22 µM]	.	.
O=C1/C(=C/c2cccnc2)CCC/C1=C\c1cccnc1	-23%	8.9µM*	0%	0	-7
COc1cc(Cl)cc(/C=N\NC(=O)c2ccc3c(c2)OCO3)c1O	.	.	.	?	-88*
Cc1ccc(C)c(N2CCN(C3C(=O)Nc4ccccc4-n4nnnc43)CC2)c1 (stereo not given)	.	.	.	-2	-7
O=C1OC2(CCCCC2)CC2=C1C1O[C@](CCCCN3C(=O)c4ccccc4C3=O)(Cc3ccccc31)O2	-3%[11.5 µM]	.	1%[9.22 µM]	.	.
COc1cccc(C=NNC(=O)c2ccncc2)c1O	.	-14%	.	-94*	-80*
C=CCn1c(O)c(N=NC(=O)CNC(=O)c2ccco2)c2ccccc21	?	10µM*	3%	.	1
Cc1cccnc1NCc1ccc(O)c2ncccc12	26%	-6%	-1%	-91*	-90*
